Most compounds without a hit are left out; they make up all but 19% or so of the library.
IL-1B inflam inh: qHTS for Inhibitors of Inflammasome Signaling: IL-1-beta AlphaLISA Primary Screen | AID 743279, 2014 | activity change, % at 57.5 µM | 360,000 compounds, 4.7% hits | THP-1 LPS/ATP IL-1B secretion, AlphaLISA, 16 h; hits give low values; in the data active = activity change below about -50%; inconclusive = mostly about -30% to -49%
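THP-1 cells pretreated 1 hr with compounds (up to 57.5 uM final), then stimulated with LPS (250 ng/mL final) plus ATP (1.25 mM final); secreted IL-1B measured by AlphaLISA after 16 hr, decreased signal indicating inhibition.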
HT1080 IDH1KD tx: qHTS for induction of synthetic lethality in tumor cells producing 2HG: qHTS for the HT-1080-IDH1KD cell line; HT-1080 IDH1 knockdown viability, ATP luminescence, 48 h; Potency, µM (top dose mostly 46.1 µM), for the others: at the top dose activity, negative = toxicity, most hits filed as cytotoxic; 360,000 compounds, 2% hits; AID 686971, 2013;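 note: potency is the fitted concentration of half-maximal effect; 0% = DMSO wells and -100% = cell-free medium wells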
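Knockdown cells (IDH1KD HT-1080) received compounds 2 h after plating at 750 cells/well and were kept 48 h at 37 °C in 5% FBS RPMI. A CellTiter-Glo luminescence read gave % activity for curve fitting.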
HT1080-NT tox: qHTS for induction of synthetic lethality in tumor cells producing 2HG: qHTS for the HT-1080-NT fibrosarcoma cell line. 360,000 compounds, 1.6% hits. AID 686970, 2013. HT-1080-NT fibrosarcoma viability, CellTiter-Glo ATP luminescence, 48 h. Potency, µM (titrated, usually from 46.1 µM), for inactives: at the highest dose activity, negative = less viability, actives largely listed as cytotoxic;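 note: NT is the 2HG producing partner of a matched IDH1 knockdown line; potency is the fitted concentration of half-maximal effect; 0% = DMSO-treated cells and -100% = media-only wells without cells; nearly all actives have a fitted effect of over 55% in size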
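Viability by CellTiter-Glo luminescence after 48 h compound exposure at 37C of HT-1080-NT cells (750/well, RPMI, 5% FBS). % activity scaled between DMSO wells and medium-only wells, then curve-fitted and categorized by curve class.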
DT40 TDP1 CPT: qHTS for Inhibitors of human tyrosyl-DNA phosphodiesterase 1 (TDP1): qHTS in cells in presence of CPT | 420,000 compounds, 12% hits | AID 686979, 2013 | Potency, µM (series often up to 46.2 µM), inactives show top-dose activity change, negative = growth inhibition, actives largely listed as inhibitors | chicken DT40 Tdp1-/-;hTDP1 cells + 20 nM CPT, ATP luminescence, 48 h; note: potency is the fitted concentration of half-maximal effect; nearly all actives have a fitted effect of over 55% in size
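Chicken DT40 Tdp1-/- cells complemented with human TDP1, 400 cells/well, exposed to compounds plus 20 nM camptothecin for at least 48 h at 37 C; viability read as ATP content by CellTiter-Glo luminescence.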
TDP1 cell noCPT: qHTS for Inhibitors of human tyrosyl-DNA phosphodiesterase 1 (TDP1): qHTS in cells in absence of CPT; Potency, µM (titrated, usually from 46.2 µM), for inactives: top-dose activity change, negative = growth inhibition, hits mostly inhibitors; 420,000 compounds, 15% hits; DT40 Tdp1-/- hTDP1 cells, no CPT, ATP luminescence, 48 h; note: potency is the fitted concentration of half-maximal effect; nearly all actives have a fitted effect of over 55% in size
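No-CPT arm: Tdp1-/-;hTDP1 DT40 cells (400/well) plus compounds, incubated ≥48 hr at 37 °C. Readout CellTiter-Glo luminescence.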
The depositor's hits bear a star; i = inactive; ? = inconclusive; · = no result given; ! = a repeat was not active; [ ] = dose if it differs, or a comment. Unless noted, calls come from the whole dose curve; as a rule, active = well fitted curve in the direction sought with a large enough effect; inconclusive = small, poorly fitted or top-dose-only effect, or another doubt; inactive = no such curve, though single readings can be large; an effect the other way counts as inactive or inconclusive. Unless noted, % is set by controls: 0 for no effect and ±100 for the full control effect.

SMILES | IL-1B inflam inh | HT1080 IDH1KD tx | HT1080-NT tox | DT40 TDP1 CPT | TDP1 cell noCPT
COc1cccc(NC(=O)COC(=O)c2c(NC(C)=O)sc(C)c2C)c1 | 0 | 4% | -5% | -24% | 4%
COc1ccc(-c2nc3ccccn3c2CN2CCN(c3ccccc3F)CC2)cc1 | 24 | ? | ? | ? | 23µM*
O=C1N[C@@H](Cc2c[nH]c3ccccc23)COC(=O)[C@H](Cc2ccc(F)cc2)C/C=C\C[C@@H]1CC(=O)N(CCO)Cc1ccccc1 | -24 | ? | ? | ? | ?
CCCNc1ccc(S(=O)(=O)N(CC)CC)cn1 | 3 | 14% | 6% | 16µM* | -90%
Cc1cc(C)cc(NC(=O)CSc2oc(-c3ccco3)nc2S(=O)(=O)c2ccc(Cl)cc2)c1 | · | · | · | 23µM* | ?
O=C(CCCCn1c(=O)[nH]c2ccccc2c1=O)NCCC1=CCCCC1 | 3 | 1% | 2% | -4% | -30%
CCCCOC(=O)c1c(N)n(-c2ccc(OC)cc2OC)c2nc3ccccc3nc12 | · | · | · | 12µM* | 16µM*
COc1ccc(Cl)cc1N1CCN(CCNC(=O)Nc2ccccc2C)CC1 | -77* | ? | -17% | -102% | -95%
C[C@@H]1COC(=O)[C@@H](Cc2ccc(F)cc2)C/C=C\C[C@H](CC(=O)N(CCO)Cc2ccccc2)C(=O)N1 | -8 | -2% | -1% | ? | ?
Cc1cccc(-c2nc(CN3CCCC(C(=O)NC4CCCCC4)C3)c(C)o2)c1 (centres undefined) | -6 | ? | ? | 21µM* | 21µM*
CC1=C(c2ccc(C)c(C)c2)S(=O)(=O)N=C1N1CCC(C(=O)N2CCC(C)CC2)CC1 | · | · | · | ? | 6.5µM*
CCCCNc1c(C(=O)OCC)c(C)nc2c1cnn2CC | 1 | -20% | -10% | 13µM* | 21µM*
Cc1cc(Oc2ccc(=O)[nH]n2)nc(Cl)n1 | -1 | 13% | 0% | -15% | 8%
Cc1c(C(=O)NCCN2CCC(c3ccccc3)CC2)cnn1-c1nccc(-c2cccs2)n1 | · | · | · | 8%[9.04 µM] | ?
COc1cc2c(cc1OC)[C@@H]1Cc3cc4c(cc3[C@H](C2)N1C)OCO4 | -1 | 6% | -10% | 4% | -19%
COc1ccc(Cn2c(CO)cnc2SCC(=O)Nc2cc(C)on2)cc1 | 10 | 6% | -1% | 1% | 20%
O=C(CCC(=O)NC1CCCCC1)N/N=C/c1ccncc1 | -1 | -14% | -2% | 2% | 1%
O=C1N[C@@H](Cc2c[nH]c3ccccc23)COC(=O)[C@@H](Cc2ccc(F)cc2)C/C=C\C[C@H]1CC(=O)N(CCO)Cc1ccccc1 | ? | ? | -18% | ? | 21µM*
CCCNC(=O)c1cc2c(c(-c3cccc(-c4ccc(F)cc4)c3)n1)[C@H](CCO)N(S(=O)C(C)(C)C)C2 (some centres undefined) | ? | ? | ? | ? | 23µM*
O=C(CN1CCN(CC(=O)Nc2ccccc2F)CC1)Nc1cccc(F)c1 | -10 | 22% | 15% | -22% | -25%
NS(=O)(=O)c1ccc(NC(=O)Nc2ccc3c(c2)OCO3)cc1 | i | ? | -12% | 4% | 3%
CCOC(=O)c1cnc2ccc(OCC)cc2c1N1CCN(c2ccccc2)CC1 | -17 | ? | -31% | 21µM* | 26µM*
CC(=O)NCCC(=O)Nc1ncc(S(=O)(=O)c2ccc([N+](=O)[O-])cc2)s1 | 22 | -4% | -1% | -19% | -17%
COc1cc(C(=O)OCC(=O)NCc2ccc(F)cc2)ccc1OCC(C)C | -7 | -5% | 0% | ? | 16µM*
O=C(c1ccccc1)N1CCCCC1 | 16 | 6% | 6% | -5% | 1%
SMILES | IL-1B inflam inh | HT1080 IDH1KD tx | HT1080-NT tox | DT40 TDP1 CPT | TDP1 cell noCPT
COc1ccc(S(=O)(=O)N2CCN(c3ccc(C)cc3C)CC2)cc1OC | 10 | -4% | 2% | 21µM* | ?
CSCC[C@H](NC(=O)OC(C)(C)C)C(=O)N/N=C/c1cccc2nccnc12 | 24 | -17% | -28% | ? | ?
CS(=O)(=O)N(CC(=O)NCCSCc1cccc(Cl)c1)c1ccc(F)cc1 | -29 | -1% | -9% | -17% | -17%
COc1cc2cc(CN(Cc3nnnn3Cc3ccccc3)CC3CCCO3)c(=O)[nH]c2cc1OC (centres undefined) | -20 | 3% | 1% | ? | ?
CCc1cccc(NC(=O)CCCSc2nc3ccccc3[nH]2)c1 | 12 | -1% | 4% | -6% | -3%
COc1ccc(S(=O)(=O)N(Cc2ccc(OC)c(OC)c2)Cc2ccco2)cc1 | -14 | -12% | -13% | 23µM* | 18µM*
N#CCC1c2ccccc2CCN1C(=O)Nc1ccc(C(F)(F)F)cc1 (centres undefined) | 1 | ? | ? | ? | ?
Cc1ccc(CSc2nc3ccc(NC(=O)C(C)C)cc3s2)cc1 | · | · | · | -17% | ?
COc1ccc(N2CC(O)=C(c3nc(-c4ccc(F)cc4)cs3)C2=N)cc1Cl | 12 | 23% | 17% | ? | ?
COc1ccc(N(CC(=O)NCCOc2ccccc2)S(=O)(=O)c2ccc(C)cc2)cc1 | -22 | -3% | -4% | ? | 21µM*
Cc1oc2ccc(O)c(CN(C)Cc3ccccc3)c2c1C(=O)Nc1cccc(C(F)(F)F)c1 | · | · | · | 5.8µM* | 5.2µM*
Cc1ccc(C(=Cc2ccc([N+](=O)[O-])cc2)C(=O)O)cc1 | 24 | 6% | 1% | ? | 12%
O=C(NCc1ccccc1)C(=O)Nc1ccc2nc3n(c(=O)c2c1)CCCCC3 | · | · | · | 1% | -18%
CCOC(=O)C(Cc1ccc(O)cc1)Nc1nc2ccccc2o1 (centres undefined) | -54* | -2% | 7% | -1% | -21%
Cc1cc(N2CCN(c3ccc(F)cc3)CC2)nc2cc(O)ccc12 | 23 | -5% | -12% | 23µM* | 15µM*
O=S(=O)(/N=C(/Nc1ccc(Cl)c(S(=O)(=O)Nc2ccccc2Cl)c1)c1ccc(F)cc1)c1ccccc1 | -75*! | ? | ? | 3% | -7%
O=C(CS(=O)(=O)c1cccc2nsnc12)NCc1ccccc1Cl | · | · | · | -30% | ?
